Source: PubChem BioAssay
Active and inactive are the calls of the source.

Columns and labels:
[1] = small molecules captured by biotinylated probe aFSTL3 – biochemical, small-molecule microarray, fluorescence 635/667, stem cell growth factor project, primary screen (AID 1064); conditions: higher = more signal;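 further: measures binding of the biotinylated anti-FSTL3 antibody to printed compounds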
[2] = binders from COS7 lysate, DM2A8 probe, primary screen, torsin A project, cell lysate, small-molecule microarray, fluorescence 635/667 (AID 1065); conditions: higher = more signal, COS7 lysate expressing mutant human TOR1A
[3] = small molecules captured by biotinylated probe aFGF2 – biochemical, small-molecule microarray, fluorescence 635/667, stem cell growth factor project, primary screen (AID 1067); conditions: higher = more signal;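 further: measures binding of biotinylated aFGF2 protein to printed compounds on slides; z-score merges feature fluorescence and signal-to-noise across triplicate slides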
[4] = small molecules captured by biotinylated probe aFGF10 – biochemical, small-molecule microarray, fluorescence 635/667, stem cell growth factor project, primary screen (AID 1071); conditions: higher = more signal;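 further: score merges 667 nm spot intensity and signal to noise from triplicate slides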
[5] = molecular target: Neurogenic locus notch homolog protein 2 (Homo sapiens) (UniProt Q04721); assay: small molecules binding Notch2 protein – biochemical, small-molecule microarray, 635 nm fluorescence, stem cell growth factors, primary screen (AID 1073); conditions: higher = more signal
[6] = molecular target: Pro-neuregulin-1, membrane-bound isoform (Homo sapiens) (UniProt Q02297); assay: small molecules binding neuregulin-1 protein – biochemical, small-molecule microarray, fluorescence 635/667, psychiatric disease protein project, primary screen (AID 1075); conditions: NRG1 binding, 635 nm fluorescence, higher = more signal;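 further: score combines 667 nm spot fluorescence with signal to noise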
[7] = tested on: Neuregulin-1 EGF-like domain; assay: small molecules binding NRG1 EGF domain – biochemical, small-molecule microarray, 635 nm fluorescence, primary screen (AID 1081); conditions: higher = more signal;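 further: binding of the protein to compounds printed on small-molecule microarray slides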
[8] = FRG1 expression reporter modulators in myotubes – cell-based, C2C12 myotubes, firefly/Renilla luciferase, luminescence, FRG1 inhibition for FSHD, primary screen (AID 1084); conditions: FRG1 promoter luciferase, higher = more signal, called active from +8 up or from −8 down
[9] = small molecules captured by biotinylated probe aFST – biochemical, small-molecule microarray, fluorescence 635/667, stem cell growth factor project, primary screen (AID 1086); conditions: higher = more signal;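 further: score merges 667 nm fluorescence with signal-to-noise of each printed compound spot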
[10] = binders of probe aHhip on microarray, primary screen, stem cell growth factor project, biochemical, small-molecule microarray, fluorescence 635/667 (AID 1087); conditions: higher = more signal;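 further: score merges spot fluorescence at 667nm with spot signal to noise ratio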
[11] = tested on: PRMT1 (protein arginine N-methyltransferase 1); assay: small molecules binding arginine methyltransferase PRMT1 – biochemical, small-molecule microarray, 635 nm fluorescence, primary screen (AID 1088); conditions: higher = more signal;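 further: binding of Prmt1 protein to compounds spotted on small-molecule microarray slides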
[12] = growth effects on S. cerevisiae YJM789 – YJM789 clinical isolate, OD600, 24 h, basal, primary screen (AID 1089); conditions: higher = more signal, called active from +8 up or from −8 down;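 further: growth of clinical yeast isolate S. cerevisiae YJM 789 seeded 1000 cells per well; test concentration not given here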
[13] = S. pombe growth modifiers, basal conditions – strain 972, OD600, 24 h, no modulator, primary screen (AID 1090);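 further: basal condition with compound alone and no growth modifier present; test concentration not given here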; conditions: S. pombe 972 growth, higher = more signal, called active from +8 up or from −8 down
[14] = budding yeast growth modifiers under rapamycin – strain BY4716, OD600, 96 h, primary screen (AID 1091); further: test concentration not given here; conditions: S. cerevisiae BY4716 + rapamycin, higher = more signal, called active from +8 up or from −8 down
[15] = molecular target: Torsin-1A-interacting protein 2 (Homo sapiens) (UniProt Q8NFQ8); assay: small molecules binding lysate-expressed LULL1 – cell lysate, human LULL1 lysate, 635/667 nm fluorescence, primary screen (AID 1092); conditions: small-molecule microarray, hLULL1 lysate binding, 635 nm fluorescence; higher = more signal;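 further: probe is lysate of COS7 cells overexpressing human LULL1; score merges per-feature 667 nm fluorescence with signal-to-noise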
[16] = optical density change of DRC41 E. coli – strain DRC41, OD650, 24 h, E. coli filamentation project, primary screen (AID 1093);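 further: MC1000 strain lacking acrAB efflux and sulA so SOS filamentation is blocked; test concentration not given here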; conditions: E. coli DRC41 growth, higher = more signal, called active from +8 up or from −8 down
[17] = probe aLefty2 binding to arrayed compounds – biochemical, biotinylated probe, 635/667 nm fluorescence, primary screen (AID 1094); conditions: small-molecule microarray, higher = more signal;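 further: score merges spot fluorescence near 667 nm with spot signal-to-noise ratio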
[18] = tested on: Noggin (protein binding on small-molecule microarray); assay: small molecules binding Noggin protein – biochemical, 635/667 nm fluorescence, primary screen (AID 1095); conditions: 635 nm fluorescence, higher = more signal;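 further: score merges 667 nm feature fluorescence with signal to noise over triplicate slides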
[19] = molecular target: Neurogenic locus notch homolog protein 3 (Homo sapiens) (UniProt Q9UM47); assay: small molecules binding NOTCH3 protein – biochemical, 635/667 nm fluorescence, primary screen (AID 1096); conditions: small-molecule microarray, 635 nm fluorescence, higher = more signal
[20] = probe aEGFR binding to arrayed compounds – biochemical, biotinylated probe, 635/667 nm fluorescence, primary screen (AID 1097); conditions: small-molecule microarray, higher = more signal;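 further: probe is a biotinylated anti-EGFR antibody binding compounds printed on slides; score combines fluorescence near 667 nm and signal to noise of each spot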

Chain of Torsin-1A-interacting protein 2 (Homo sapiens) (Q8NFQ8 whole entry, looked up): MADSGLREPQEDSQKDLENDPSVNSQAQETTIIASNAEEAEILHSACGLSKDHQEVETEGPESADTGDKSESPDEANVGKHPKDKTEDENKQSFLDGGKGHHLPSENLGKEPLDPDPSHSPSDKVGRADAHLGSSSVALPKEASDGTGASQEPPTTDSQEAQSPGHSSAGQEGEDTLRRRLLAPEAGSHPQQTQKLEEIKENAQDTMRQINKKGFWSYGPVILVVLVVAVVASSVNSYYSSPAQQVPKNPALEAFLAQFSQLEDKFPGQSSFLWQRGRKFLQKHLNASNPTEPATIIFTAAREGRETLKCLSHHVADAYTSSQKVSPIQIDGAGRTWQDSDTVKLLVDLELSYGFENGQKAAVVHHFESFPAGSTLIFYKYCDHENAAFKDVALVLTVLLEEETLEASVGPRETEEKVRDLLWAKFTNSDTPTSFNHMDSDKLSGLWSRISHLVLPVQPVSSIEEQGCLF
Chain of Neurogenic locus notch homolog protein 3 (Homo sapiens) (Q9UM47 whole entry, looked up): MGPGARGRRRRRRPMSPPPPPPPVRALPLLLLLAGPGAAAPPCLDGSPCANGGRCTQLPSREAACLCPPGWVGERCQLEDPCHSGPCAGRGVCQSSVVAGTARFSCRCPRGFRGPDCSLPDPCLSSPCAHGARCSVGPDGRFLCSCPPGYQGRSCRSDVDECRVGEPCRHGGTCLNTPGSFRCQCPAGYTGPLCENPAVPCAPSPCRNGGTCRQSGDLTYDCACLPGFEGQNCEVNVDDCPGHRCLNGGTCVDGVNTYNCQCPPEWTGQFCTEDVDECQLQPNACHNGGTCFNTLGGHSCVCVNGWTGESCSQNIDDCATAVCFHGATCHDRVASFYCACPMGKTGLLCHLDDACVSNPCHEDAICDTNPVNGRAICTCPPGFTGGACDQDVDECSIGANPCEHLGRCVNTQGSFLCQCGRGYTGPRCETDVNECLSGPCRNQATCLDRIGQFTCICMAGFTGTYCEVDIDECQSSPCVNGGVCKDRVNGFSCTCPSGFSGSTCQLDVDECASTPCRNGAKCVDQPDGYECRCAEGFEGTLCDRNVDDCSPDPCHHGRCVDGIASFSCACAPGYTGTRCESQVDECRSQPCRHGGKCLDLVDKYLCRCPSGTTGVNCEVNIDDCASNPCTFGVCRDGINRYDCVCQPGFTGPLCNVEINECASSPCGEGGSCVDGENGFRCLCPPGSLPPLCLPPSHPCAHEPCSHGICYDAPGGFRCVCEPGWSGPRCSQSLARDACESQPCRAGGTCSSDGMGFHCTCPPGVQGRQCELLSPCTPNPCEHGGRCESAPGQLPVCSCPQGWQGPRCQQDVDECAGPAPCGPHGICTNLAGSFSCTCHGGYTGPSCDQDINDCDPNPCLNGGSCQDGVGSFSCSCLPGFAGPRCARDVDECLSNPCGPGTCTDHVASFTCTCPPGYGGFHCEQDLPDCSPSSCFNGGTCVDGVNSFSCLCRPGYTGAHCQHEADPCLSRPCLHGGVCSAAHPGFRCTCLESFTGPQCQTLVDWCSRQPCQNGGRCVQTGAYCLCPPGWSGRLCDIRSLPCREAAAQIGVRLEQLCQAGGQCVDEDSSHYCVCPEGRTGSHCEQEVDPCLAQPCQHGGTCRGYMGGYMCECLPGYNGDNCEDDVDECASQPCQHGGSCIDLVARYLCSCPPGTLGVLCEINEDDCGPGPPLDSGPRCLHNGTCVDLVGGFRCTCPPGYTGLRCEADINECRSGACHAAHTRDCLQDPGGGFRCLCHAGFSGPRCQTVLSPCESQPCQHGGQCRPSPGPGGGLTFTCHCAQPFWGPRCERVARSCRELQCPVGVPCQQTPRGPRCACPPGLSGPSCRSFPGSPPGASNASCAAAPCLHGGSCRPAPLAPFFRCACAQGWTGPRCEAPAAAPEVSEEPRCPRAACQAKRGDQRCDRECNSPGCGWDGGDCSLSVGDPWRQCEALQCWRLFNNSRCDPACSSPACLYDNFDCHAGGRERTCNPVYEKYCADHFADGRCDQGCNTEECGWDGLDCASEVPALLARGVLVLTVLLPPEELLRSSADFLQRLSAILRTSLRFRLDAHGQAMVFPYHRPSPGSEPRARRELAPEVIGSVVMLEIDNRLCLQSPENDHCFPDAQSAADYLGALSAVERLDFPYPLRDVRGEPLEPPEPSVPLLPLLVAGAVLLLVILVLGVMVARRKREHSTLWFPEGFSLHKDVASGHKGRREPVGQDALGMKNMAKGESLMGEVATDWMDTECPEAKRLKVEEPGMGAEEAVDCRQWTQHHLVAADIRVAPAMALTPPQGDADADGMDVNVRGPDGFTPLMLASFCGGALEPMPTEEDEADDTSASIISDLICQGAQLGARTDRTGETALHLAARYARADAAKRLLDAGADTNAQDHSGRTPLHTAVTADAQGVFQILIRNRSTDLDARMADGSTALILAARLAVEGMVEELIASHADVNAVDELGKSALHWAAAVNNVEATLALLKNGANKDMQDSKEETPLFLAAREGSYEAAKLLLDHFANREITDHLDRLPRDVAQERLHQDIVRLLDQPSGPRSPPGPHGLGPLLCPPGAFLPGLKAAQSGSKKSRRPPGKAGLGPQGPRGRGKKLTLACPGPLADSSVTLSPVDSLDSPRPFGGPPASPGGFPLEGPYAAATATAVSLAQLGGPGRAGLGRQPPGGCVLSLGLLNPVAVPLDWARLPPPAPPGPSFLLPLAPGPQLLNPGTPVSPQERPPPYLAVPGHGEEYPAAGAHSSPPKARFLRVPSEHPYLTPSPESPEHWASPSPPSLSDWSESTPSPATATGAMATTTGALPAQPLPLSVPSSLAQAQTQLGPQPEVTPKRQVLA
Chain of Pro-neuregulin-1, membrane-bound isoform (Homo sapiens) (Q02297 whole entry, looked up, the tested form may be a part, canonical isoform): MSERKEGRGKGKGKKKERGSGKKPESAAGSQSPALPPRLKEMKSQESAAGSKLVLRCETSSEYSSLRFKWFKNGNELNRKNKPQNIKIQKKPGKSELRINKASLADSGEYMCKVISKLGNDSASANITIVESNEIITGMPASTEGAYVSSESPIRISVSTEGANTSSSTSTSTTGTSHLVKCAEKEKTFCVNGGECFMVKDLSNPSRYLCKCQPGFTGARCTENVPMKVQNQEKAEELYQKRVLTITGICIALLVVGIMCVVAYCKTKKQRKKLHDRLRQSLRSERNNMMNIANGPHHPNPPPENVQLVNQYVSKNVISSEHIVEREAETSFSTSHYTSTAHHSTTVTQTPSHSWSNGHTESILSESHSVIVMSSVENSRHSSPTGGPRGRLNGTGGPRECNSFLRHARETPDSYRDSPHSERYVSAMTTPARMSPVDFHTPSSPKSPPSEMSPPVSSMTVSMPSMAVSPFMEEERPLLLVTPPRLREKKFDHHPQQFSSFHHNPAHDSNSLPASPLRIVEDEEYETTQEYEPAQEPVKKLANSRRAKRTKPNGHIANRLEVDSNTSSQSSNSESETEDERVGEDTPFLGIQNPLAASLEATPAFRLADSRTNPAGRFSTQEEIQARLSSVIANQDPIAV

Row | Compound | composite z-score [1] | composite z-score [2] | composite z-score [3] | composite z-score [4] | composite z-score [5] | composite z-score [6] | composite z-score [7] | z-score [8] | composite z-score [9] | composite z-score [10] | composite z-score [11] | z-score [12] | z-score [13] | z-score [14] | composite z-score [15] | z-score [16] | composite z-score [17] | composite z-score [18] | composite z-score [19] | composite z-score [20]
1 | O=C1O[C@H](c2ccccc2)[C@H](c2ccccc2)N2[C@H]1[C@@H](C(=O)Nc1nc3ccccc3s1)[C@]1(C(=O)Nc3ccc(C#CCCO)cc31)[C@H]2c1ccc(OCCO)cc1 | -0.379 | 0.135 | 0.0401 | 1.14 | 1.19 | 0.887 | 0.975 | -0.0455 (inactive) | 0.119 | 0.224 | 1.55 | 0.737 (inactive) | 0.933 (inactive) | 2.84 (inactive) | 3.19 | 0.0573 (inactive) | -0.137 | 1.72 | 1.12 | -0.0368
2 | C#CCN(Cc1ccccc1Br)C(/C=C/c1ccccc1)CO (stereo not given) | 0.389 | 0.0837 | -0.148 | 0.0126 | -0.619 | -0.17 | -0.131 | -1.83 (inactive) | -0.481 | -0.236 | -0.69 | -2.9 (inactive) | -19.4 (active) | 0.934 (inactive) | 0.123 | 0.556 (inactive) | -0.144 | -0.193 | -0.598 | -0.277
3 | COC(=O)c1c(CC[C@@H](CO)NC(=O)N[C@H](Cn2cc(Cc3ccccc3)nn2)C(C)C)oc(C(C)=O)c1C(=O)OC | -0.234 | 0.128 | -0.119 | 1.09 | 0.0441 | 0.0567 | 1.06 | 0.82 (inactive) | 0.059 | -0.236 | 1.08 | -0.178 (inactive) | -0.787 (inactive) | 0.158 (inactive) | 1.08 | 0.918 (inactive) | -0.166 | 0.493 | 0.39 | -0.145
4 | C#CCN(CC=C(C)C)[C@H](CO)c1ccccc1 | -0.418 | 0.0737 | -0.164 | -0.078 | 0.204 | -0.223 | -0.187 | -0.154 (inactive) | -0.0173 | -0.199 | 0.489 | -0.319 (inactive) | -4.47 (inactive) | -1.92 (inactive) | 0.0196 | 0.333 (inactive) | -0.0518 | 0.223 | 0.109 | -0.0814
5 | CC(C)[C@@H](CO)NC(=O)[C@H]1[C@@H](c2ccccc2)N(c2ccccc2)O[C@@H]1C | -0.5 | -0.245 | -0.143 | 0.439 | -0.208 | -0.0453 | 0.396 | -0.579 (inactive) | -0.0238 | -0.0237 | -0.159 | -0.0247 (inactive) | -0.207 (inactive) | 0.072 (inactive) | 1.02 | 1.08 (inactive) | -0.193 | 0.171 | -0.271 | -0.177
6 | COCCOC(=O)N1C(=O)[C@@]2(c3cc(C#CCCO)ccc31)[C@H](C(=O)N1CCN(c3ncccn3)CC1)[C@H]1C(=O)O[C@H](c3ccccc3)[C@H](c3ccccc3)N1[C@@H]2c1ccccc1OCCO | -0.545 | 0.217 | -0.0546 | 0.537 | 1.3 | 1.37 | 1.15 | -0.428 (inactive) | 0.335 | -0.0296 | 1.55 | 0.335 (inactive) | 0.411 (inactive) | 3.34 (inactive) | 2.98 | 1.84 (inactive) | -0.114 | 0.791 | 0.846 | 0.268
7 | CC(C)c1ccc(NN2C(C(O)c3cc(C(F)(F)F)cc(C(F)(F)F)c3)C=CC3C(=O)N(c4ccccc4)C(=O)C32)cc1 (stereo not given) | 0.43 | -0.165 | -0.0165 | 0.13 | 1.24 | 1.69 | 1.28 | 0.0782 (inactive) | 0.273 | 0.213 | 0.353 | 0.89 (inactive) | 0.183 (inactive) | 3.38 (inactive) | 3.22 | -2.08 (inactive) | -0.0831 | -0.722 | 0.245 | -0.152
8 | O=C1NCC(=O)N2[C@@H]1C[C@@H](C(=O)O)[C@H]2c1cccc(OCCO)c1 | 3.93 | 2.65 | 1.02 | 0.935 | 1.82 | 2.97 | 1.53 | 3.17 (inactive) | 3.63 | 3.89 | 1.54 | -0.215 (inactive) | -14.2 (active) | 0.273 (inactive) | 4.93 | 0.0664 (inactive) | 1.81 | 2.31 | 1.03 | 1.41
9 | O=C(C1N=C(c2ccc(OCCCO)cc2)N(c2ccccc2)O1)N1CCOCC1 (stereo not given) | -0.428 | 0.267 | 0.0646 | 1.28 | 1.45 | 1.27 | 0.336 | 2.27 (inactive) | 0.974 | -0.113 | 1.55 | -0.867 (inactive) | -0.992 (inactive) | -0.566 (inactive) | 2.22 | 1.75 (inactive) | -0.134 | 1.53 | 1.09 | 0.184
10 | COc1cc2c(cc1OC)CN(C(=O)[C@H]1[C@@H]3C(=O)O[C@@H](c4ccccc4)[C@@H](c4ccccc4)N3[C@@H](c3ccc(O)cc3)[C@]13C(=O)Nc1ccc(C#CC4=CCCCC4)cc13)CC2 | -0.0904 | 1.36 | 0.088 | 1.24 | 1.24 | 1.33 | 1.21 | -0.139 (inactive) | 0.827 | 0.421 | 1.51 | 0.203 (inactive) | -2.16 (inactive) | 0.563 (inactive) | 2.83 | 1.64 (inactive) | 0.0857 | 1.12 | 0.913 | 0.143
